# Measured values reported in PubChem BioAssay AID1347165 (National Center for Advancing Translational Sciences (NCATS), 2019).
# In all, about 220,000 compounds went through this assay and about 5,700 (2.6%) were called active. Entries that show only a call come without a potency. Not shown: some 18% with an inconclusive outcome. The call rests on the fitted dose curve; in most records, active means well fitted inhibition curve with a large enough effect; inconclusive means small, poorly fitted or top-dose-only effect; inactive means no such curve, though single readings can be large or run the other way. Many of the other results were omitted from the sample, so actives are more common in it than they were.
# Target: Lysine-specific demethylase 5B (Homo sapiens) (UniProt Q9UGL1)
# Assay: Primary screen for KDM5B Histone Demethylases FDH-coupled qHTS; further: nearly all actives have a fitted effect of over 70% in size
# Conditions: FDH-coupled NADH fluorescence (FDH is formaldehyde dehydrogenase); series mostly up to 57.7 µM
# Outline: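 KDM5BΔAP (200 nM final) in 50 mM HEPES pH 7.5, 0.01% Tween-20 was preincubated 10 min at RT with compound over a concentration range. Substrate mix (H3K4me3 12.5 µM, α-KG 25 µM, Fe²⁺, ascorbate, NAD⁺, FDH) was added, and NADH fluorescence change over 30 min gave dose-response curves.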
# Potency means the concentration at half of the fitted maximal effect.
# Sequence of Lysine-specific demethylase 5B (Homo sapiens) (Q9UGL1 whole entry, looked up): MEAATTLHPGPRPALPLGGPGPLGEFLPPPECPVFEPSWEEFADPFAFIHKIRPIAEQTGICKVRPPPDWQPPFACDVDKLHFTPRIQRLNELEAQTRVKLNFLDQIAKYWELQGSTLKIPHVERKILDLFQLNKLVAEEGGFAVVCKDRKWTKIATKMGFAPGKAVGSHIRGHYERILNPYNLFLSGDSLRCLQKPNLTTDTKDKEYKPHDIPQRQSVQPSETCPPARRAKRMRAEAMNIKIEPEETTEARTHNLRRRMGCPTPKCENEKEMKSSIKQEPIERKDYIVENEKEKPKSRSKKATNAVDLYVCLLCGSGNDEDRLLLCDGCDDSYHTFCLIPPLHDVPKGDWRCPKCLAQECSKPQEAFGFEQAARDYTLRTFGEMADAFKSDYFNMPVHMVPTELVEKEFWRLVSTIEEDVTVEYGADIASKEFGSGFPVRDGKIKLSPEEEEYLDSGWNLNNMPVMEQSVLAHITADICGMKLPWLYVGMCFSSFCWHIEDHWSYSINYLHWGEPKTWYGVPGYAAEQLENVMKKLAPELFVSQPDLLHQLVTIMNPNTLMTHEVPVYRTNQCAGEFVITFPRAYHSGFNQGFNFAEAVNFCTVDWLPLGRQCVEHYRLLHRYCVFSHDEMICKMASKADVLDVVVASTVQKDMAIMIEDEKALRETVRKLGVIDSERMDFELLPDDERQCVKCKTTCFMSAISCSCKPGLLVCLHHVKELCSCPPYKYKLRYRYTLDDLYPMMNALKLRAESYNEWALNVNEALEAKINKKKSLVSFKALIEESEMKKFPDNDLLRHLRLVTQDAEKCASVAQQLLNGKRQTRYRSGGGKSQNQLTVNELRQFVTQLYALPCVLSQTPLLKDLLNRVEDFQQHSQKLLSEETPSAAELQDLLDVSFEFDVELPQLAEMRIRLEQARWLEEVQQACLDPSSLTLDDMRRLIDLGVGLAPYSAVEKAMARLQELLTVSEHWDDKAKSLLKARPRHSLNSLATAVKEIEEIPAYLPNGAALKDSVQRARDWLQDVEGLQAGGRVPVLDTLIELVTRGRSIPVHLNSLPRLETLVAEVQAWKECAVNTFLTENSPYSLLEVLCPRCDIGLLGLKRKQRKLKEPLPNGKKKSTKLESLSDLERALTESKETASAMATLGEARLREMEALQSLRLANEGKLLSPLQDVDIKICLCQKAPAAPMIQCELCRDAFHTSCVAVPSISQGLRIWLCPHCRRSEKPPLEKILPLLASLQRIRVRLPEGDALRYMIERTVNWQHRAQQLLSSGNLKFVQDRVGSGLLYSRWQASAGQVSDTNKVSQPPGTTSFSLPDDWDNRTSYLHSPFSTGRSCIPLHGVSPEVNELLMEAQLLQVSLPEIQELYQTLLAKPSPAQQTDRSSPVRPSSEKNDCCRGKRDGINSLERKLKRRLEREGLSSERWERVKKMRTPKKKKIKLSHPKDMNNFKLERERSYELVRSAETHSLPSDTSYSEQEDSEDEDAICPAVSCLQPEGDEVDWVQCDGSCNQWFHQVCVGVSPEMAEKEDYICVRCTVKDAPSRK
row,SMILES,Potency
1,COc1ccc(-n2nc(-c3ccccc3)n(CC(=O)N(C)CC(C)C)c2=O)cc1,31.6 µM (active)
2,CC(C)C(=O)N1CC(=O)Nc2ccc(F)cc2C1c1ccc(F)cc1 (stereo not given),inactive
3,Oc1ccc(-c2nc(-c3ccccc3F)cs2)cc1,inactive
4,Cc1ccc2ncc([N+](=O)[O-])cc2c1,inactive
5,Cn1ncc(Br)c1C(=O)NC1CCCC1,inactive
6,NC(=O)c1ccc(NC(=O)CCc2ncc(-c3ccc(F)cc3)o2)cc1,inactive
7,CC(C)c1nnc(NC(=O)c2cc(Cl)c3c(c2)OCCO3)s1,inactive
8,CC(NC(=O)c1ccc(SC(F)(F)F)cc1)c1ccccn1 (stereo not given),inactive
9,Cc1ccc(-c2nnc3ccc(-c4ccoc4)nn23)nc1,31.6 µM (active)
10,COCC(=O)N1CCN(C2CCN(CCc3ccccc3)C2=O)CC1 (stereo not given),inactive
11,Cc1cccc(-c2nc3cnccn3c2NCCC(=O)N2CCCCCC2)c1,28.2 µM (active)
12,O=C(NC1CCN(c2cc(-c3ccc(F)cc3)[nH]n2)C1)c1ccc2c(c1)OCO2 (stereo not given),inactive
13,O=C(CCc1ncc(-c2ccc(F)cc2F)o1)Nc1ccccc1,inactive
14,O=C(c1n[nH]c(=O)c2ccccc12)N1CCCCCC1c1nnc(-c2ccccc2)o1 (stereo not given),inactive
15,O=C(CSc1nc2ccccc2nc1N1CCCC1)N1CCN(c2ccccc2)CC1,inactive
16,Cc1ccccc1CN1CCC(N2CCCC(C(=O)NC3CC3)C2)CC1 (stereo not given),inactive
17,CCCNc1c(NC(=O)Nc2ccccc2)c(=O)oc2ccccc12,inactive
18,COc1ccccc1C(=O)NCCC(=O)N(C)Cc1cccnc1,inactive
19,O=C(c1ccc2nccn2c1)N1CCOCC1,100 µM (active)
20,Cc1cc(C)n(CC(=O)N2CCC3(CC2)NCCc2c3[nH]c3ccccc23)n1,inactive
21,COc1ccc(OC)c(NC(=O)c2nc3ccccc3nc2N2CCCC2)c1,inactive
22,CC/C(=N\NC(=O)c1ccc(C(C)(C)C)cc1)c1ccccc1,inactive
23,O[C@@H]1C[C@@H](c2nc(-c3ccc4c(c3)OCO4)no2)N(Cc2ccc(-c3ccccn3)cc2)C1,25.1 µM (active)
24,Cc1c(C)[n+](=O)c2ccccc2n1[O-],inactive
25,CCc1ccc(N/C(N)=N/c2nc(C)cc(C)n2)cc1,inactive

row,SMILES,Potency
1,Cc1cccc(-c2noc([C@@H]3Cc4nc[nH]c4CN3C(=O)CCC(=O)O)n2)c1,inactive
2,CC(C)c1ccc(/C=C(/C#N)c2nc3ccccc3[nH]2)cc1,inactive
3,O=C(NC12CC3CC(CC(C3)C1)C2)c1cccc2ncccc12,inactive
4,O=C(Nc1c(F)cccc1F)c1cc(-c2ccccn2)nc2ccccc12,inactive
5,Cc1ccc(-n2nnnc2CNC(=O)c2ccccc2C)cc1C,inactive
6,CCn1cnnc1CC1CCN(C(=O)C2CCN(Cc3nc(-c4cccc(C)c4)oc3C)CC2)CC1,inactive
7,Cc1ccc(NC(=O)CN(C)C(=O)c2cc3ccc(F)cc3nc2C)cc1,inactive
8,Cc1cnc(C)c(N2CCN(C(=O)[C@H]3CC[C@@H](N)C3)CC2)n1,22.4 µM (active)
9,COc1ccc(-c2ncc3c(n2)OCCN(Cc2ccccc2)C3=O)cn1,28.2 µM (active)
10,COc1ccc(CN2CCc3ncc(C(=O)NCCOc4ccccc4)n3CC2)cn1,inactive
11,O=C(O)c1ccc(C(=O)C2CCCCC2C(=O)O)cc1 (stereo not given),inactive
12,COc1cccc(C(=O)N2CCC(C(NC(=O)c3ccccc3C)C(=O)NCC(C)C)CC2)c1 (stereo not given),inactive
13,O=S(=O)(N[C@@H]1CCOC[C@H]1Oc1ccccn1)c1ccc(Cl)s1,inactive
14,CC(C)CN[C@H]1[C@H](O)[C@H](O)C[C@@H]1c1ccc(N2CCOCC2)nc1,35.5 µM (active)
15,O=C(Nc1cccc(F)c1)c1cc2n(n1)CC(c1ccc(Cl)cc1)OC2 (stereo not given),22.4 µM (active)
16,Cc1ccc2[nH]c(=O)c(CCC(=O)NCc3ccncc3)cc2c1,25.1 µM (active)
17,Cc1ccc(C(=O)NC2CCSC2=O)cc1C (stereo not given),inactive
18,Cc1nn(-c2ccccc2)c(C)c1[C@@H]1C=C[C@@H](NC(=O)c2ccc3c(c2)OCO3)C1,inactive
19,COc1ccc(-c2ccc3ncn(C4CC4)c(=O)c3n2)cn1,39.8 µM (active)
20,Cn1c(SCc2ccc(F)cc2)nnc1-c1ccncc1,inactive
21,O=C(NC1C[C@H]2CC[C@@H](C1)N2S(=O)(=O)c1ccc2c(c1)OCCO2)c1ccc(F)cc1 (stereo not given in full),inactive
22,CC(=O)Nc1scc(-c2cc(C)ccc2C)c1C#N,inactive
23,CC(C)NC(NC(=O)c1ccc(C(C)(C)C)cc1)C(Cl)(Cl)Cl (stereo not given),inactive
24,COCC1CCN(C(=O)c2ccc3oc(Cc4ccccc4)nc3c2)C1 (stereo not given),inactive
25,COc1ccc(OC)c(C2C(C#N)=C(N)Oc3cc(O)ccc32)c1 (stereo not given),inactive

row,SMILES,Potency
1,CC(C)CC(=O)N1CCN(c2nnc3ccccn23)CC1,28.2 µM (active)
2,O=C(Nc1cccn2nc(C3CCC3)nc12)c1cccc(F)c1,inactive
3,CCOc1ccc(NC(=O)CN(C)C(=O)Cn2c(=O)cnc3ccccc32)cc1OCC,inactive
4,CCOC(=O)N1CCN(Cc2cc(=O)oc3ccc(C)cc23)CC1,inactive
5,Cc1cc(N)n(CC(=O)N[C@@H]2COCC[C@@H]2OCc2c(C)noc2C)n1,inactive
6,Cc1ccc(CN2CCOc3cc([S+](=O)([O-])N(C)C)ccc3C2)c(F)c1,inactive
7,Cc1noc(-c2cccn3c(CNC(=O)CCc4ccccc4)nnc23)n1,22.4 µM (active)
8,O=C(O)CNS(=O)(=O)c1cccc(F)c1,inactive
9,COc1ccc(CN2CCc3nc(C(=O)N4CCOCC4)oc3CC2)cc1OC,inactive
10,O=C(Nc1ccccc1)N1CCc2nc(-c3ccccc3)nc(-c3ccc(Cl)cc3)c2C1,inactive
11,CCN(CC)c1nc2ccccc2nc1C(=O)Nc1ccccc1C,inactive
12,COC(=O)c1cccc(NC(=O)N2CCC3(CCC(=O)N(Cc4ccccc4)CC3)CC2)c1,inactive
13,COCCNC(=O)c1cnc2n[nH]c(-c3ccccc3OC)c2n1,inactive
14,O=C(/C=C/c1ccc(-c2cc(Cl)ccc2Cl)o1)c1ccc(F)cc1,inactive
15,O=C(CSc1nc(-c2ccc(F)cc2)cc(C(F)(F)F)n1)NC1CCCC1,inactive
16,CC(=O)Nc1ccc(SCC(=O)N(Cc2nc3ccccc3c(=O)[nH]2)CC2CCCO2)cc1 (stereo not given),inactive
17,CCc1cc(=O)oc2c(C)c(OCC(=O)NCCN3CCOCC3)ccc12,inactive
18,O=C1c2cnc(-c3ccc(Cl)cc3)nc2OCCN1Cc1ccccc1,inactive
19,O=C(c1cc(-c2ccc(Cl)s2)nc2ccccc12)N1CCOCC1,inactive
20,O=C(c1cccc(Cl)c1)N1CCc2nc(C3CC3)nc(-c3ccc(Cl)cc3)c2C1,inactive
21,CCc1cccc(-n2c(SCc3nc4ccccc4o3)nnc2N2CCOCC2)c1,inactive
22,Cc1ccc(C)n1-c1c(C(=O)NCCN2CCOCC2)sc2ncccc12,inactive
23,CC(C)NC(=O)C1CCc2nnc(CNC(=O)c3ccc(Cl)cc3Cl)n21 (stereo not given),inactive
24,COc1cccc(NC(=O)O[C@@H]2CO[C@H]3[C@@H]2OC[C@@H]3Nc2nccc(-c3cccs3)n2)c1,15.8 µM (active)
25,O=C(/C=C/c1ccc(F)cc1)NNC(=O)c1ccc(NC(=O)C2CCCCC2)cc1,inactive

row,SMILES,Potency
1,COc1ccc(C(=O)N[C@H]2C[C@@H](c3nc(-c4ccc(OC)cc4)no3)N(C)C2)cc1,inactive
2,NC(=O)c1cccc(C(=O)N2CCC(c3nc4ccccc4o3)CC2)c1,inactive
3,CN1CCN(Cc2ccc(Nc3ncc(-c4cccnc4)c4c3OCC4)cc2)CC1,inactive
4,Cc1nc(NC(C)C)sc1C(=O)Nc1ccccc1,inactive
5,CC1(C)CC(=O)C2=C(C1)Nc1nc(N)[nH]c(=O)c1C2c1ccc2c(c1)OCO2 (stereo not given),inactive
6,CNc1nc(N2CC[C@H](N3CCN(C)CC3)[C@H](CCC(=O)O)C2)ncc1F,14.1 µM (active)
7,Cc1ccsc1-c1[nH]nc2ncc(-c3ccccc3O)nc12,inactive
8,Cn1ccnc1C(=O)N1CCC2(CC1)CN(c1ncccn1)CC2CO (stereo not given),22.4 µM (active)
9,CCC(Sc1nc2ncccc2[nH]1)C(=O)Nc1ccc(C)c(Cl)c1 (stereo not given),inactive
10,Cc1cn2nc(C(=O)Nc3ccc(F)cc3C)cc2c(N(C)Cc2ccccc2)n1,20 µM (active)
11,CCOc1ccc(C(=O)N2CC(=O)Nc3ccc(C)cc3C2c2ccccc2)cc1 (stereo not given),inactive
12,O=C(CCc1ccccc1)NCCn1cccc1-c1nc(-c2ccc3c(c2)OCO3)no1,31.6 µM (active)
13,Cn1ccc2cc(S(=O)(=O)N3CCC(C(=O)NCCN4CCCC4)CC3)ccc21,inactive
14,CCC(=O)c1ccc(OC(=O)c2nn(C(C)C)c(=O)c3ccccc23)cc1,inactive
15,Cc1ccc(N2CCN(C(=O)CCc3c(C)nc4c(c3C)c(=O)n(C)c(=O)n4C)CC2)c(C)c1,inactive
16,CC(C)C(=O)NC(Nc1ccccc1Cl)(C(F)(F)F)C(F)(F)F,inactive
17,COC(=O)c1ccc(COc2c(Cl)cccc2Cl)cc1,inactive
18,O=C(NC1CCN(c2cc(-c3cccs3)[nH]n2)C1)c1ccc(Br)cc1 (stereo not given),4.47 µM (active)
19,CC(=O)N1CCN(Cc2cc(F)ccc2Cl)CC(O)C1 (stereo not given),inactive
20,Cc1ccc(-c2nc(C(=O)N(C)Cc3ccccc3)no2)cc1,inactive
21,COc1ccc2c(c1)OCC(C(=O)N1CCCN(c3ncccn3)CC1)C2 (stereo not given),25.1 µM (active)
22,COc1cccc(-c2cn3c(n2)N(C(=O)Cc2ccccc2)CCC3)c1,inactive
23,CN(C)C[C@@H]1CN(c2ncccn2)C[C@H]1NC(=O)CCc1ccccc1,28.2 µM (active)
24,CN(C)C[C@@H]1CN(S(C)(=O)=O)C[C@H]1NC(=O)c1cccc(F)c1,inactive
25,CC(C)c1ccc(C(=O)OC2CCOC2=O)cc1 (stereo not given),inactive
